# Bioassay records as filed in PubChem.
# A selection: hits, their analogues and other compounds. The true share with any hit is near 4.2%.
# Mtb betalactam: beta-lactam sensitization of Mtb H37Rv | M. tuberculosis H37Rv growth with meropenem, percent inhibition | inhibition, % at 25 µM | 330,000 tested, 0.27% active | AID 434955; call rule not given here;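 further: growth measured after seven days incubation then overnight dye step; 0% = bacteria only wells and 100% = bacteria with antibiotic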
# FBA Mtb inh: Mtb fructose-bisphosphate aldolase inhibition. purified M. tuberculosis FBA, fluorescence read-out. inhibition, % at 1 µM. 360,000 tested, 2.3% active. AID 588726; in the data active means inhibition above about 27%;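 further: 0% = vehicle and 100% = reference inhibitor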
# RecA intein inh: inhibitors of M. tuberculosis RecA intein splicing; inhibition, % (test concentration not listed); cell-free RecA intein splicing, fluorescence; 290,000 tested, 0.75% active; P9WHJ3; in the data active means inhibition above about 30%; inconclusive means no clear call, values can overlap the other calls;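 further: 0% = vehicle wells and 100% = reference inhibitor control wells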
# Target sequence (P9WHJ3 whole entry, looked up): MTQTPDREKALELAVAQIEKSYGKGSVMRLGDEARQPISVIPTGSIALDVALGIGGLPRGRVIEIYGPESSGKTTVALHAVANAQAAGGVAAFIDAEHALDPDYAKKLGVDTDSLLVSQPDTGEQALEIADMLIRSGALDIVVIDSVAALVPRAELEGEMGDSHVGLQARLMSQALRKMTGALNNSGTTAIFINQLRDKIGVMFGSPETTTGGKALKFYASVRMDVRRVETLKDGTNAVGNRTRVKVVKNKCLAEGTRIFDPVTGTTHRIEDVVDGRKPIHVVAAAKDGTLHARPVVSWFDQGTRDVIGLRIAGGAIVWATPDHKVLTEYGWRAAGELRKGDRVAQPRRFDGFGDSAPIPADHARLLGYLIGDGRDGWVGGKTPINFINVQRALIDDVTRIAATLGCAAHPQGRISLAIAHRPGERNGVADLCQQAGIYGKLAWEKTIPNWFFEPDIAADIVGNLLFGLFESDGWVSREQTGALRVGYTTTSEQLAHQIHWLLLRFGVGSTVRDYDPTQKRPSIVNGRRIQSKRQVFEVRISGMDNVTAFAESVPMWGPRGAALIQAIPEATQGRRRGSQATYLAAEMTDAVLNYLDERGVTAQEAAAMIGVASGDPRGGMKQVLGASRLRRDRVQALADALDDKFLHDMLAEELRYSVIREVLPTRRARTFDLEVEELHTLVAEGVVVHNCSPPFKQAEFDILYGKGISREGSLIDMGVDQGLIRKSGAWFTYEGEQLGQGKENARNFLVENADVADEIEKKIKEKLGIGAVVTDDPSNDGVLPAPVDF
# CCHFV vOTU inh: CCHFV vOTU protease inhibition; Pep-AMC fluorescence; inhibition, % at 11.5 µM; 370,000 tested, 0.55% active; further: 0% = vehicle wells with enzyme and 100% = no enzyme wells
# GDH-TPI inh: inhibits GDH-TPI coupling enzymes, artifact for Mtb FBA screen | GDH-TPI coupled enzyme counterscreen, NADH absorbance | inhibition, % at 4.8 µM | 360,000 tested, 1.2% active;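 further: 0% = DMSO wells and 100% = wells lacking the enzyme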
# Active calls of the source: *; u = inconclusive; x = no result shown; + = active, no number. Unless noted, no stated cut-off is given here; in the data, active means inhibition above about 30%; inactive means the rest.
SMILES,Mtb betalactam,FBA Mtb inh,RecA intein inh,CCHFV vOTU inh,GDH-TPI inh
CCOC(=O)CNC(=O)c1sc(NC(=O)/C=C/c2ccccc2)nc1C,-6,5,0,0,32*
CCOC(=O)C1=C(C)OC(N)=C(C#N)C1c1cc(SCC)oc1C (configuration not stated),-6,1,1,16,2
Cc1nccc2c1[nH]c1ccc(Br)cc12,7,7,0,-2,9
CCOc1ccc2cc(C(=O)c3ccccc3)c(=O)oc2c1,9,2,-5,4,41*
Cc1ccc(S(=O)(=O)Nc2nc3n(n2)C(c2ccc(Cl)cc2)CC(=O)N3)cc1 (configuration not stated),-22,2,-1,-2,3
CCCCn1c(N)c(C(=O)OCC2CCCO2)c2nc3ccccc3nc21 (configuration not stated),26,+,-84,x,18
COC(=O)[C@]12C[C@H](CC(=O)N3CCN(C(=O)c4ccco4)CC3)C(=O)N(CCc3ccc(OC)c(OC)c3)C1=C[C@H](C1CCCC1)O[C@@H]2C,x,x,x,1,x
CCNC(=S)N/N=C(\C)c1ccc(Cl)s1,96,-1,4,8,31*
N=c1c(S(=O)(=O)c2ccccc2)cc2c(=O)n3ccccc3nc2n1C1CCCC1,2,7,-42,-2,9
O=[N+]([O-])c1ccc(/C=N/Nc2nc(-c3ccccc3)c3cc(Br)ccc3n2)o1,99,1,6,4,0
COC(=O)[C@]12C[C@H](CC(=O)NCC34CC5CC(CC(C5)C3)C4)C(=O)N(Cc3ccc(Cl)cc3Cl)C1=C[C@H](C(C)C)O[C@@H]2C1CC1,x,x,x,27,x
C[Si](C)(C)n1ccnc1,-6,-4,3,0,-2
CC(C)(C)c1cc[n+](-c2[nH]c(=O)sc2/C=N/N=C(\[O-])c2cccnc2)cc1,-4,-3,-1,5,32*
Cc1cccc(NC(=O)CNC(=O)[C@@H](Cc2ccccc2)NC(=O)[C@H]2O[C@@H](n3ccc(=O)[nH]c3=O)[C@H](O)[C@@H]2O)c1C,x,x,x,17,x
CCN(CC)c1ccc(/C=N/NC(=O)c2cccc(S(=O)(=O)N3CCOCC3)c2)cc1,1,0,-3,5,32*
COc1ccccc1/C=C/C=N/NC(=O)Cc1cccs1,-1,-2,0,19,32*
COc1cc2c(cc1OC)C1=NC(=O)CN1C(SCc1ccccc1C)=N2,-1,27*,2,-13,9
C/C(=N\NC(=O)c1c[nH]c2ccccc12)c1ccc(C)o1,9,-2,-2,7,33*
CCCN1CCCCC(NC(=O)c2ccccc2C)C1=O (configuration not stated),x,x,x,-15,x
C(=N\n1cncn1)/c1ccc(N2CCOCC2)cc1,-1,-3,-4,2,46*
N#Cc1nc(Cc2ccccc2)oc1NCc1ccccc1,5,-8,7,-2,1
Cc1c(NC(=S)N/N=C/c2cc([N+](=O)[O-])ccc2O)c(=O)n(-c2ccccc2)n1C,-2,-11,6,0,49*
CC(C)CC(N)c1csc(Nc2ccc(C(=O)NCCCO)cn2)n1 (configuration not stated),x,2,x,7,34*
Cc1nc2sc(C#N)c(N)c2c2c1CCCC2,-4,36*,-1,-22,-1
O=C1OC(c2ccc(Br)cc2)=N/C1=C\N1CC2CC(C1)c1cccc(=O)n1C2 (configuration not stated),-5,-4,-1,22,56*
SMILES,Mtb betalactam,FBA Mtb inh,RecA intein inh,CCHFV vOTU inh,GDH-TPI inh
CCCn1c(C)c(CC(=O)Nc2ccc(N(C)c3ccccn3)cc2)c2ccccc21,x,x,x,1,x
CCOC(=O)c1c(C)[nH]c(C)c1S(=O)(=O)N1CCN(c2ccc([N+](=O)[O-])cc2)CC1,-8,-1,-2,6,20
CCCCN1CC(=O)N2[C@H]3c4cc(Cl)ccc4OC[C@@H]3[C@H](c3ccccc3)[C@]2(C)C1=O,7,0,x,3,3
CC(=O)Nc1ccc2nc(-c3cccs3)[nH]c2c1,-6,+,1,-133,44*
COC(=O)C1CN(Cc2ccc(OC)cc2)CCS(=O)(=O)N1Cc1ccc(F)cc1 (configuration not stated),x,x,x,4,x
CN(C)C(=O)CCC(=O)N(C)CC1CCCN(CCc2ccc(F)cc2)C1 (configuration not stated),1,188*,-1,-9,-1
S=c1[nH]nc(-c2cc3ccccc3o2)n1Cc1ccccc1,4,132*,-1,-17,20
COC(=O)C1=CN(C2CC2)C=C(C(=O)OC)C1c1ccccc1OC,-1,157*,-421,-152,8
Cc1ccccc1N(Cc1cc(=O)[nH]c2ccccc12)C(=O)CCl,u,3,48*,-7,13
O=C1CC2c3cc(-c4cc5ccccc5o4)ccc3CCN2C(=O)CN1Cc1ccccc1 (configuration not stated),x,x,x,1,x
CC1=NN(Cc2cc(C(C)(C)C)c(O)c(C(C)(C)C)c2)C(=O)C1,-11,1,12,2,-3
Fc1ccc(C2=CC(c3ccc(Br)o3)n3ncnc3N2)cc1 (configuration not stated),9,43*,x,x,11
COC(=O)[C@]12C[C@H](CC(=O)N3CCSCC3)C(=O)N(Cc3ccc(Cl)cc3Cl)C1=C[C@H](C1CCCC1)O[C@@H]2C,x,x,x,11,x
Cc1cc(C(=O)N/N=C/c2ccc(-c3ccccc3Cl)o2)n[nH]1,12,2,-2,3,34*
O=c1nc(/C=C/c2ccc(O)c(O)c2)oc2ccccc12,x,-13,-7,x,44*
O=c1c2c([nH]c3ccccc13)CCCCCC2,3,0,-4,15,16
CCCc1cc2c(OC)ccc(O)c2c(=O)n1C,x,x,x,-1,x
Oc1ccc(Cl)cc1C1=NNC(c2cccs2)C1 (configuration not stated),-5,16,8,-13,5
CC(C)NC(=O)C1(C)CN(S(C)(=O)=O)CC(=O)N1CCc1ccccc1 (configuration not stated),x,x,x,0,x
C=CCNc1oc(-c2ccc(OCC)cc2)nc1C#N,-1,129*,1,-20,18
CCOC(=O)/C=c1\s/c(=C\c2c(OC)ccc3ccccc23)c(=O)n1CC(=O)NCC1CCCO1 (configuration not stated),x,-3,-13,0,38*
O=C(COC(=O)c1ccc(O)cc1)Nc1ccc(Cl)cc1C(=O)c1ccccc1,2,-3,12,-4,0
CC(=O)OCCCN1C(=O)CCC12CCC(C)CC2 (configuration not stated),x,x,x,-1,x
CC(=O)Nc1cccc(NC(=O)c2c(-c3ccccc3Cl)noc2C)c1,4,-3,1,-17,-2
Cc1occc1C(=O)N/N=C/C=C/c1ccc(N(C)C)cc1,-3,0,-38,2,26
CCN(CC)S(=O)(=O)c1ccc2nc(NC(=O)c3cccs3)sc2c1,46,19,-1,17,35*
O=C(NCCN1CCCC1)c1ccccc1Cl,-3,0,-5,5,-3
COc1ccc(OC)c(N=c2oc3cc(O)ccc3cc2C(N)=O)c1,1,116*,-61,-112,9
